Data taken from PubChem BioAssay (NCATS).
Inconclusive results are not listed. Active and inactive are the calls of the source. Calls follow the shape of the dose curve; as a rule, active = well fitted inhibition curve with a large enough effect; inconclusive = small, poorly fitted or top-dose-only effect; inactive = flat fitted curve, though single readings scatter.

Tests used:
Assay in all cases: qHTS profiling for inhibitors of Plasmodium falciparum proliferation (AID 504749); also: nearly all actives have a fitted effect of over 60% in size
Conditions in all cases: P. falciparum in erythrocytes, SYBR Green DNA, 72 h; series mostly up to 28.7 µM
CP217 = system: CP217
In short: (§1)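 Quantitative HTS: compounds pinned into medium, infected erythrocytes added (0.3% parasitemia, 2.5% hematocrit), 72 h culture at 37 C under 5% CO2. Saponin/Triton lysis with SYBR Green I, overnight RT, then fluorescence read.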

CP237 = system: CP237
In short: as §1

CP238 = system: CP238
In short: as §1

CP247 = system: CP247
In short: as §1

CP250 = system: CP250
In short: as §1

CP252 = system: CP252
In short: as §1

CP256 = system: CP256
In short: as §1

CP260 = system: CP260
In short: as §1

CP262 = system: CP262
In short: as §1

CP265 = system: CP265
In short: as §1

CP266 = system: CP266
In short: as §1

CP268 = system: CP268
In short: as §1

CP269 = system: CP269
In short: as §1

CP286 = system: CP286
In short: as §1

CP291 = system: CP291
In short: as §1

CP297 = system: CP297
In short: as §1

CP305 = system: CP305
In short: as §1

CP315 = system: CP315
In short: as §1

CP325 = system: CP325
In short: as §1

CP329 = system: CP329
In short: as §1

Measured: Potency

CCCCOC(=O)c1ccc(N)cc1
inactive: all assays above

O=C(O)Cc1cn(-c2ccccc2)nc1-c1ccc(Cl)cc1
inactive: all assays above

NC(=O)NS(=O)(=O)c1ccc(N)cc1
inactive: all assays above

CNCc1ccccc1
inactive: all assays above

Cc1cccc(Nc2ccccc2C(=O)O)c1C
inactive: all assays above

Cc1ccccc1N=Nc1ccc(N=Nc2c(O)ccc3ccccc23)c(C)c1
inactive: all assays above

NNC(=O)CP(=O)(c1ccccc1)c1ccccc1
inactive: all assays above

O=C(O)c1ccccc1OP(=O)(O)O
inactive: all assays above

CN(C(=O)c1c(O)c2ccccc2n(C)c1=O)c1ccccc1
inactive: all assays above

CC(=O)Oc1cccc(O)c1
inactive: all assays above

NCC1CCC(C(=O)Oc2ccc(CCC(=O)O)cc2)CC1 (stereo not given)
inactive: all assays above

O=C(CCBr)N1CCN(C(=O)CCBr)CC1
inactive: all assays above

O=c1[nH]cnc2nc[nH]c12
inactive: all assays above

O=C(CN1CCNCC1)NC1CCCCC1
inactive: all assays above

COc1ccc(NS(=O)(=O)c2ccc(N)cc2)nn1
inactive: all assays above

O=C(O)Cn1c(C(=O)Nc2nc(-c3ccccc3Cl)cs2)cc2ccccc21
inactive: all assays above

CCc1cccc(CC)c1NC(=O)CN(CC(=O)O)CC(=O)O
inactive: all assays above

CC(=O)OCC(COC(C)=O)OC(C)=O
inactive: all assays above

O=c1[nH]c2cc(C(F)(F)F)c(N3CCOCC3)cc2n(CP(=O)(O)O)c1=O
inactive: all assays above

CCCOC(=O)c1ccc(N)cc1
inactive: all assays above

COc1cc(O)cc(O)c1
inactive: all assays above

CC(O)CCCCn1c(=O)c2c(ncn2C)n(C)c1=O (stereo not given)
inactive: all assays above

O=C(NCN1CCOCC1)c1cnccn1
inactive: all assays above

NC(N)=NCCN1CCCCCCC1
inactive: all assays above

O=C(O)Cc1ccc(CCNS(=O)(=O)c2ccc(Cl)cc2)cc1
inactive: all assays above

O=C(O)c1ccc[n+]([O-])c1
inactive: all assays above

Cc1ccc(C(C)C)c(O)c1
inactive: all assays above

OCC(O)CS (stereo not given)
inactive: all assays above

CC(C)=CCC/C(C)=C/CO
inactive: all assays above
